# Calls of active or inactive are those of the source. Rule for the calls: active = hit-call score of the fitted dose curve at least 0.9, where 1 is the maximum; inactive = score below 0.9.
# Key:
# [1] = ATG_CRE_CIS: Attagene CIS-FACTORIAL HepG2 Assay for human cAMP Responsive Element (CRE) binding protein 3 (AID 2282926); settings: HepG2 CRE cis-reporter, Attagene multiplexed mRNA; actives raise or lower the signal
# Method in brief: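 Endogenous transcription factor activity read via CRE-regulated reporter transcripts in transfected HepG2 cells. After 24 h exposure, RNA was reverse-transcribed, amplified, fluorescently labelled and sized by capillary electrophoresis; gain or loss fitted against DMSO.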
# [2] = molecular target: CCAAT/enhancer-binding protein beta (Homo sapiens) (UniProt P17676); experiment: ATG_C_EBP_CIS: Attagene CIS-FACTORIAL HepG2 Assay for human CCAAT/Enhancer Binding Protein (C/EBP) beta (AID 2282927); settings: HepG2 Attagene cis-factorial transcription factor reporter; actives raise or lower the signal
# Method in brief: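 HepG2, transient MRTU transfection, 24 h treatment. RT-PCR plus CE fluorescence; DMSO negative control, bidirectional fit.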
# [3] = ATG_CMV_CIS: Attagene CIS-FACTORIAL HepG2 Assay for human CMV (Internal Marker) (AID 2282928); settings: HepG2 CMV promoter reporter, transcription factor profiling; actives raise or lower the signal;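 note: endpoint acts as a background internal control marker rather than a target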
# Method in brief: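 Readout: fluorescent reporter cDNA fragments separated by capillary electrophoresis after RT-PCR and HpaI cut. Cells: HepG2 carrying transfected cis-promoter reporter constructs, dosed 24 h. Endpoint serves as background internal-marker control, fit bidirectionally versus DMSO.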
# [4] = ATG_DR4_LXR_CIS: Attagene CIS-FACTORIAL HepG2 Assay for human Liver X Receptor (LXR), DR4 submotif (AID 2282929); settings: HepG2 Attagene DR4 cis-reporter, mRNA transcription; actives raise or lower the signal
# Method in brief: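 Endogenous factor activity at a DR4 cis-element is read as reporter mRNA in transiently transfected HepG2 cells. Exposure lasts 24 h; transcripts are amplified, fluorescently labelled and sized by capillary electrophoresis, with DMSO as baseline.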
# [5] = ATG_AP_2_CIS: Attagene CIS-FACTORIAL HepG2 Assay for human Activator Protein 2 (AP-2) (AID 2282932); settings: HepG2 AP-2 cis-reporter, Attagene transcription factor profiling; actives raise or lower the signal
# Method in brief: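 Liver-derived HepG2 line, cis-reporter system measuring endogenous factors; 24 h dosing; reporter mRNA detected by fluorescent RT-PCR and capillary electrophoresis.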
# [6] = ATG_E_Box_CIS: Attagene CIS-FACTORIAL HepG2 Assay for human Enhancer Box (E-box) (AID 2282936); settings: HepG2 E-box cis-reporter transcription, actives raise or lower the signal
# Method in brief: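 In this cell-based setup, HepG2 cells bearing transfected promoter-driven reporter units were exposed to chemicals for 24 h; reporter transcripts were amplified, 6-FAM-labelled, cut with HpaI and sized by capillary electrophoresis.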
# [7] = ATG_EGR_CIS: Attagene CIS-FACTORIAL HepG2 Assay for human Early Growth Response 1 (EGR1) (AID 2282938); settings: HepG2 Attagene CIS-FACTORIAL EGR reporter mRNA; actives raise or lower the signal
# Method in brief: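 HepG2, transient MRTU transfection (cis promoters), 24 h compound. RNA → RT (oligo-dT) → PCR → 6-FAM labelling → HpaI cut → CE fluorescence. Bidirectional fit, DMSO baseline.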
# [8] = ATG_M_19_CIS: Attagene CIS-FACTORIAL HepG2 Assay for M19 Transcription Factor (Internal Marker) (AID 2282939); settings: HepG2 Attagene CIS-FACTORIAL M19 internal marker reporter; actives raise or lower the signal
# Method in brief: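 Signals come from fluorescence of labelled reporter-specific PCR fragments resolved by capillary electrophoresis, following 24 h treatment of HepG2 cells transfected with cis-promoter reporter units; activity was fitted in both directions relative to DMSO.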
# [9] = ATG_Ets_CIS: Attagene CIS-FACTORIAL HepG2 Assay for human Erythroblast Transformation Specific (ETS) (AID 2282941); settings: HepG2 ETS cis-reporter transcription, actives raise or lower the signal
# Method in brief: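 RT-PCR/capillary electrophoresis fluorescence read-out of reporter mRNA; HepG2 transient multi-reporter transfection; 24 h compound exposure; gain or loss of signal fitted bidirectionally relative to DMSO.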
# [10] = molecular target: Hepatocyte nuclear factor 3-beta (Homo sapiens) (UniProt Q9Y261); experiment: ATG_FoxA2_CIS: Attagene CIS-FACTORIAL HepG2 Assay for human Forkhead box A2 (FOXA2) (AID 2282942); settings: HepG2 cis-reporter transcription factor activity, 24 h; actives raise or lower the signal
# Method in brief: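 Cells: HepG2, transient multiplex reporter transfection. Exposure 24 h. Detection: reporter-specific RT-PCR, fluorescent labelling, restriction digest, capillary electrophoresis. Analysis: bidirectional curve fit, DMSO as negative control.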
# [11] = ATG_FoxO_CIS: Attagene CIS-FACTORIAL HepG2 Assay for human Forkhead box O (FoxO) (AID 2282943); settings: HepG2 Attagene cis-reporter, FoxO element, mRNA; actives raise or lower the signal
# Method in brief: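 Transfected HepG2 reporter cells exposed to test chemical for 24 h; reporter RNA measured by reverse transcription, PCR and fluorescent capillary electrophoresis; curves fitted for increases and decreases against DMSO.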
# [12] = ATG_GATA_CIS: Attagene CIS-FACTORIAL HepG2 Assay for human GATA Binding Protein (AID 2282944); settings: HepG2 GATA cis-element reporter, Attagene multiplex mRNA; actives raise or lower the signal
# Method in brief: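 After transfecting HepG2 cells with multiple cis-regulated reporter units, chemicals are dosed for 24 h; isolated RNA undergoes RT-PCR and fluorescent labeling before capillary electrophoresis, with activity expressed against DMSO.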
# [13] = ATG_M_32_CIS: Attagene CIS-FACTORIAL HepG2 Assay for M32 Transcription Factor (Internal Marker) (AID 2282949); settings: HepG2 Attagene cis-factorial M32 reporter, mRNA; actives raise or lower the signal;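 note: background control marker of the multiplexed CIS panel rather than a real target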
# Method in brief: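 HepG2 transfectants (cis-regulated reporter transcription units) dosed 24 h. Reporter mRNA by RT-PCR plus CE, analysed as gain or loss relative to DMSO.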
# [14] = ATG_M_06_CIS: Attagene CIS-FACTORIAL HepG2 Assay for M06 Transcription Factor (Internal Marker) (AID 2282950); settings: HepG2 Attagene CIS-FACTORIAL M06 internal marker reporter; actives raise or lower the signal
# Method in brief: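 HepG2 liver cells, 24 h exposure. Reporter transcripts from transfected cis-element constructs quantified by RT-PCR/capillary electrophoresis fluorescence. Bidirectional curve fit against DMSO.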
# [15] = ATG_PXRE_CIS: Attagene CIS-FACTORIAL HepG2 Assay for human Pregnane X Receptor Element (PXRE) (AID 2282957); settings: HepG2 Attagene CIS-FACTORIAL PXRE reporter, mRNA; actives raise or lower the signal
# Method in brief: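 Reporter transcripts under endogenous PXR-responsive cis-regulation quantified from total RNA of transfected HepG2 cells 24 h post-dosing, via RT-PCR with fluorescent primer extension and capillary electrophoresis. Gain or loss of signal fitted against DMSO baseline.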
# [16] = ATG_Sox_CIS: Attagene CIS-FACTORIAL HepG2 Assay for human SRY-box transcription factor (SOX) (AID 2282960); settings: HepG2 Attagene cis-factorial SOX reporter, mRNA; actives raise or lower the signal
# Method in brief: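 Cells were transfected with reporter constructs under cis-regulatory promoters, then exposed to chemicals for 24 h. Reporter transcripts were quantified by fluorescence after RT-PCR and capillary electrophoresis; activity was fitted in both directions against DMSO.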
# [17] = molecular target: Transcription factor Sp1 (Homo sapiens) (UniProt P08047); experiment: ATG_Sp1_CIS: Attagene CIS-FACTORIAL HepG2 Assay for human Specificity Protein 1 (Sp1) (AID 2282961); settings: HepG2 Sp1 cis-reporter transcription, actives raise or lower the signal
# Method in brief: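 Measures mRNA induction of an Sp1-linked reporter in HepG2 cells 24 h post-dosing. Multiplexed reporters read by RT-PCR and capillary electrophoresis; DMSO serves as negative control and baseline.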
# [18] = ATG_SREBP_CIS: Attagene CIS-FACTORIAL HepG2 Assay for human Sterol Regulatory Element Binding (SREBP) (AID 2282962); settings: HepG2 Attagene cis-factorial SREBP reporter, mRNA; actives raise or lower the signal
# Method in brief: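 Readout: fluorescent reporter-transcript peaks resolved by capillary electrophoresis after RT-PCR. Cells were human HepG2 carrying transfected cis-promoter reporter constructs, dosed for 24 h. Gain or loss of signal was fitted against DMSO controls.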
# [19] = molecular target: Signal transducer and activator of transcription 3 (Homo sapiens) (UniProt P40763); experiment: ATG_STAT3_CIS: Attagene CIS-FACTORIAL HepG2 Assay for human Signal Transducer and Activator of Transcription 3 (STAT3) (AID 2282963); settings: HepG2, Attagene cis-factorial STAT3 reporter transcription; actives raise or lower the signal
# Method in brief: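 Fluorescence intensity of 6-FAM-labelled reporter fragments, separated by capillary electrophoresis after RT-PCR, gave the signal. Cells were HepG2 transfected with cis-element reporter units and treated 24 h; fitting was bidirectional relative to DMSO.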
# [20] = ATG_TA_CIS: Attagene CIS-FACTORIAL HepG2 Assay for human TA Basal Promoter (AID 2282964); settings: HepG2 Attagene CIS-factorial TA basal promoter reporter; actives raise or lower the signal
# Method in brief: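 Fluorescence from labelled RT-PCR reporter fragments, separated by capillary electrophoresis, gives the signal. Cells: HepG2 transiently carrying multiple reporter units, 24 h chemical dosing. Gain or loss relative to DMSO.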
# Signal transducer and activator of transcription 3 (Homo sapiens), sequence (P40763 whole entry, looked up, the tested form may be a part): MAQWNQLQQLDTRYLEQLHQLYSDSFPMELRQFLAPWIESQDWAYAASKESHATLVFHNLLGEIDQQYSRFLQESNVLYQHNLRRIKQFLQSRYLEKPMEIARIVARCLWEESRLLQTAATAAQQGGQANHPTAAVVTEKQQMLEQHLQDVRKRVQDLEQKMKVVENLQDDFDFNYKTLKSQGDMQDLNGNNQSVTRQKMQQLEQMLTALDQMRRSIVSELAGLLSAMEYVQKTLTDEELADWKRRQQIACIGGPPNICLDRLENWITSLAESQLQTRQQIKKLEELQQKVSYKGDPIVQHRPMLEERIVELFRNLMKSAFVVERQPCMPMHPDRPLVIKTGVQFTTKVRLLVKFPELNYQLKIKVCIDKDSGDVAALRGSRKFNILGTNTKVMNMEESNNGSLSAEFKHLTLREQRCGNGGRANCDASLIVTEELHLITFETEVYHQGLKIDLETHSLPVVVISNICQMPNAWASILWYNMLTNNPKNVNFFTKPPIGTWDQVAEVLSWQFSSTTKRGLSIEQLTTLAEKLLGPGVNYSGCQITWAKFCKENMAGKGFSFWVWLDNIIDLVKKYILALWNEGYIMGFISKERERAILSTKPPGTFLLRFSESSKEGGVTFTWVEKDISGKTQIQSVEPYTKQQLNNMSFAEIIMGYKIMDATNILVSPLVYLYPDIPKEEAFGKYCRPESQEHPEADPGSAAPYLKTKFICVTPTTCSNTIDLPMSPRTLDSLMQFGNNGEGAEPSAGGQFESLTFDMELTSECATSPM
# Transcription factor Sp1 (Homo sapiens), sequence (P08047 whole entry, looked up): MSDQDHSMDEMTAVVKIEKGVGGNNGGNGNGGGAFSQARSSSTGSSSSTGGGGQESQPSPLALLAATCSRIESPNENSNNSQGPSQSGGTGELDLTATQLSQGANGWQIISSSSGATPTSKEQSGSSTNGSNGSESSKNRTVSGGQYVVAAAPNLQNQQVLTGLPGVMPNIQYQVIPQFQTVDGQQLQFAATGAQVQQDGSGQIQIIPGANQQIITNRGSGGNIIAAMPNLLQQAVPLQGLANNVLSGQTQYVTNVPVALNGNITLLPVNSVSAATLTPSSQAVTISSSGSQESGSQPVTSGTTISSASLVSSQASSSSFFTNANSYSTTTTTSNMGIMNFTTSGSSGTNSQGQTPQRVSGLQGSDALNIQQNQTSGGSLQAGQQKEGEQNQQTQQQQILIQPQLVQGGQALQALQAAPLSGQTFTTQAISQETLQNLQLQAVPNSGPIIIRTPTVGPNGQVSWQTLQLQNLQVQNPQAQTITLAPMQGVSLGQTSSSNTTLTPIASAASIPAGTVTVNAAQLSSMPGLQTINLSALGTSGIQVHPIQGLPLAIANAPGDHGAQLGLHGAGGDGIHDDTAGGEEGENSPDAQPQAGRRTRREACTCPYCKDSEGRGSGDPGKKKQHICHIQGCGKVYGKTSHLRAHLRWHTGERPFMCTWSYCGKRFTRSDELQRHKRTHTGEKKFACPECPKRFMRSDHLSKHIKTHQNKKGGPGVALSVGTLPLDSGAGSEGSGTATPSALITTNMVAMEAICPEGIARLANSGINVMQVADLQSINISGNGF
# Hepatocyte nuclear factor 3-beta (Homo sapiens), sequence (Q9Y261 whole entry, looked up): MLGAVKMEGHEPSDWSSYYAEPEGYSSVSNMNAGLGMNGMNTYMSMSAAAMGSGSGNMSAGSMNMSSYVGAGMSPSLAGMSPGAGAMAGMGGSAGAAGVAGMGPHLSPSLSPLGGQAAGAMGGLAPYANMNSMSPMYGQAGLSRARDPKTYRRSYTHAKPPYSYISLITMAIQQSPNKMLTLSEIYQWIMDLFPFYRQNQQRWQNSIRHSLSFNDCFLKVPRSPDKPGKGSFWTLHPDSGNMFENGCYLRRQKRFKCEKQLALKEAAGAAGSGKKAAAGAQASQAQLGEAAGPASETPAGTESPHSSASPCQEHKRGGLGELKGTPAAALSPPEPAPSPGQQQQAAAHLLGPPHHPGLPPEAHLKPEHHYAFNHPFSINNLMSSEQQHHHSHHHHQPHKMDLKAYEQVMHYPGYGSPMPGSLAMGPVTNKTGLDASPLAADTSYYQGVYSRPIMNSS
# CCAAT/enhancer-binding protein beta (Homo sapiens), sequence (P17676 whole entry, looked up): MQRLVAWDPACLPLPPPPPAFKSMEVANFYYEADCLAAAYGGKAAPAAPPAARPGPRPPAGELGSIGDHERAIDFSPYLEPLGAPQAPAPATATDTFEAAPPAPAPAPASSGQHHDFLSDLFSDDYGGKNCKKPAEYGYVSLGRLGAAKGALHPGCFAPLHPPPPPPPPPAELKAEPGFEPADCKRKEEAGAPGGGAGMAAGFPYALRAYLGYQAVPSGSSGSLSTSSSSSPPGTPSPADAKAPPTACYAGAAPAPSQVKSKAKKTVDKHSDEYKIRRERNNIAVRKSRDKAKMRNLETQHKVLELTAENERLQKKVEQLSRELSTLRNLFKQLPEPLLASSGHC
structure (smiles),measurement,setting,value
CCOP(=O)(OCC)OCC,outcome,[1],inactive
same,outcome,[2],inactive
same,outcome,[3],inactive
same,outcome,[4],inactive
same,outcome,[5],inactive
same,outcome,[6],inactive
same,outcome,[7],inactive
same,outcome,[8],inactive
same,outcome,[9],inactive
same,outcome,[10],inactive
same,outcome,[11],inactive
same,outcome,[12],inactive
same,outcome,[13],inactive
same,outcome,[14],inactive
same,outcome,[15],inactive
same,outcome,[16],inactive
same,outcome,[17],inactive
same,outcome,[18],inactive
same,outcome,[19],inactive
same,outcome,[20],inactive
CSc1nc(N=[N+]=[N-])nc(NC(C)C)n1,outcome,[1],inactive
same,outcome,[2],inactive
same,AC50,[3],52.8 µM (active)
same,outcome,[4],inactive
same,outcome,[5],inactive
same,outcome,[6],inactive
same,outcome,[7],inactive
same,outcome,[8],inactive
same,outcome,[9],inactive
same,outcome,[10],inactive
same,outcome,[11],inactive
same,outcome,[12],inactive
same,outcome,[13],inactive
same,outcome,[14],inactive
same,AC50,[15],27.2 µM (active)
same,outcome,[16],inactive
same,outcome,[17],inactive
same,outcome,[18],inactive
same,outcome,[19],inactive
same,outcome,[20],inactive
CCCCCCCCCCCCCCCC[N+](C)(C)C,AC50,[1],48.9 µM (active)
same,AC50,[2],24.1 µM (active)
same,AC50,[3],48.9 µM (active)
same,outcome,[4],inactive
same,outcome,[5],inactive
same,AC50,[6],48.7 µM (active)
same,outcome,[7],inactive
same,outcome,[8],inactive
same,AC50,[9],100 µM (active)
same,outcome,[10],inactive
same,outcome,[11],inactive
same,AC50,[12],26.6 µM (active)
same,AC50,[13],25.5 µM (active)
same,outcome,[14],inactive
same,AC50,[15],20.3 µM (active)
same,AC50,[16],100 µM (active)
same,outcome,[17],inactive
same,outcome,[18],inactive
same,outcome,[19],inactive
same,outcome,[20],inactive
CCCCCc1cc(O)cc(O)c1,outcome,[1],inactive
same,outcome,[2],inactive
same,outcome,[3],inactive
same,AC50,[4],154 µM (active)
same,outcome,[5],inactive
same,AC50,[6],36.9 µM (active)
same,AC50,[7],100 µM (active)
same,outcome,[8],inactive
same,outcome,[9],inactive
same,outcome,[10],inactive
same,outcome,[11],inactive
same,outcome,[12],inactive
same,outcome,[13],inactive
same,outcome,[14],inactive
same,AC50,[15],9.47 µM (active)
same,outcome,[16],inactive
same,outcome,[17],inactive
same,outcome,[18],inactive
same,outcome,[19],inactive
same,AC50,[20],149 µM (active)
C=CC(=O)OCCCCOC(=O)C=C,outcome,[1],inactive
same,AC50,[2],168 µM (active)
same,AC50,[3],74 µM (active)
same,AC50,[4],52.4 µM (active)
same,outcome,[5],inactive
same,AC50,[6],70.1 µM (active)
same,AC50,[7],62.4 µM (active)
same,outcome,[8],inactive
same,AC50,[9],77.3 µM (active)
same,outcome,[10],inactive
same,AC50,[11],54.7 µM (active)
same,outcome,[12],inactive
same,outcome,[13],inactive
same,outcome,[14],inactive
same,AC50,[15],158 µM (active)
same,outcome,[16],inactive
same,AC50,[17],26 µM (active)
same,AC50,[18],80.9 µM (active)
same,outcome,[19],inactive
same,outcome,[20],inactive
O=C(CCN1CC1)OCC(CO)(COC(=O)CCN1CC1)COC(=O)CCN1CC1,outcome,[1],inactive
same,outcome,[2],inactive
same,outcome,[3],inactive
same,outcome,[4],inactive
same,outcome,[5],inactive
same,outcome,[6],inactive
same,outcome,[7],inactive
same,outcome,[8],inactive
same,outcome,[9],inactive
same,outcome,[10],inactive
same,outcome,[11],inactive
same,outcome,[12],inactive
same,outcome,[13],inactive
same,outcome,[14],inactive
same,outcome,[15],inactive
same,outcome,[16],inactive
same,outcome,[17],inactive
same,outcome,[18],inactive
same,outcome,[19],inactive
same,outcome,[20],inactive
CCC(C)c1cc(C(C)(C)C)cc(-n2nc3ccccc3n2)c1O (stereo not given),outcome,[1],inactive
same,outcome,[2],inactive
same,outcome,[3],inactive
same,AC50,[4],19.3 µM (active)
same,outcome,[5],inactive
same,outcome,[6],inactive
same,outcome,[7],inactive
same,outcome,[8],inactive
same,outcome,[9],inactive
same,outcome,[10],inactive
same,outcome,[11],inactive
same,outcome,[12],inactive
same,outcome,[13],inactive
same,outcome,[14],inactive
same,AC50,[15],4.36 µM (active)
same,outcome,[16],inactive
same,outcome,[17],inactive
same,outcome,[18],inactive
same,outcome,[19],inactive
same,outcome,[20],inactive

# From PubChem BioAssay (EPA / NIEHS)
